{"source": "the supplement of paper PMC9950053", "note": "Where a name gives a salt, the structure may show the parent alone."}
{"system": "Danio rerio larvae (5 dpf)", "assay": "habituation (activity change first vs second 5 min of 1-s interval sound, period 17) minus DMSO control (percentage points); higher = larger habituation measure than DMSO larvae", "conditions": "10 µM; exposure time: 3 h pre-incubation + 3 h imaging", "method": "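Wild-type 5 dpf zebrafish larvae (n=48 per drug, 96-well plates, 28.5 °C) were exposed to Tocris FDA-approved library compounds at 10 µM (0.1% DMSO) for 3 h before and 3 h during imaging. Images were taken every 6 s during visual and acoustic stimuli, and larvae were tracked with Z-LaP Tracker. Each measure is the treated-group mean minus the DMSO control mean (n=844), in percentage points. This mapping covers compounds with 5-character plate codes.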"}
{"smiles": "NC(=O)OCC(COC(N)=O)c1ccccc1", "note": "[Felbamate]", "habituation": 2.5}
{"smiles": "N#C[C@@H]1C[C@@H]2C[C@@H]2N1C(=O)[C@@H](N)C12CC3CC(CC(O)(C3)C1)C2", "note": "[Saxagliptin hydrochloride]", "habituation": 2.76}
{"smiles": "Clc1ccc2nsnc2c1NC1=NCCN1", "note": "[Tizanidine hydrochloride]", "habituation": -2.36}
{"smiles": "COCCc1ccc(OCC(O)CNC(C)C)cc1", "note": "(configuration not stated) [Metoprolol tartrate]", "habituation": -3.41}
{"smiles": "CN(C)CCc1c[nH]c2ccc(C[C@H]3COC(=O)N3)cc12", "note": "[Zolmitriptan]", "habituation": -0.595}
{"smiles": "CC(=O)Nc1ccc(O)cc1", "note": "[Acetaminophen]", "habituation": -1.62}
{"smiles": "CCCC1O[C@@H]2C[C@H]3[C@@H]4CCC5=CC(=O)C=C[C@]5(C)[C@H]4[C@@H](O)C[C@]3(C)[C@]2(C(=O)CO)O1", "note": "(some centres not stated) [Budesonide]", "habituation": -1.55}
{"smiles": "COc1ccccc1OCC(O)CN1CCN(CC(=O)Nc2c(C)cccc2C)CC1", "note": "(configuration not stated) [Ranolazine dihydrochloride]", "habituation": -2.2}
{"smiles": "COc1cc(N)c(Cl)cc1C(=O)NC1CCN(CCCOc2ccc(F)cc2)CC1OC", "note": "(configuration not stated) [Cisapride]", "habituation": 4.4}
{"smiles": "COc1cc([C@@H]2c3cc4c(cc3[C@@H](O[C@@H]3O[C@@H]5CO[C@@H](C)O[C@H]5[C@H](O)[C@H]3O)[C@H]3COC(=O)[C@H]23)OCO4)cc(OC)c1O", "note": "[Etoposide]", "habituation": 1.7}
{"smiles": "COc1ccccc1Oc1c(NS(=O)(=O)c2ccc(C(C)(C)C)cc2)nc(-c2ncccn2)nc1OCCO", "note": "[Bosentan]", "habituation": 4.58}
{"smiles": "CC(=O)Oc1cc2c(s1)CCN(C(C(=O)C1CC1)c1ccccc1F)C2", "note": "(configuration not stated) [Prasugrel]", "habituation": 0.528}
{"smiles": "Cc1cc2c(s1)Nc1ccccc1N=C2N1CCN(C)CC1", "note": "[Olanzapine]", "habituation": 0.758}
{"smiles": "NS(=O)(=O)c1cc2c(cc1Cl)NC(C1CC3C=CC1C3)NS2(=O)=O", "note": "(configuration not stated) [Cyclothiazide]", "habituation": 1.92}
{"smiles": "OCc1cc(C(O)CNCCCCCCOCCCCc2ccccc2)ccc1O", "note": "(configuration not stated) [Salmeterol xinafoate]", "habituation": -0.659}
{"smiles": "CC(C)OC(=O)C(C)(C)Oc1ccc(C(=O)c2ccc(Cl)cc2)cc1", "note": "[Fenofibrate]", "habituation": -2.39}
{"smiles": "CNC(=O)c1cc(Oc2ccc(NC(=O)Nc3ccc(Cl)c(C(F)(F)F)c3)cc2)ccn1", "note": "[Sorafenib]", "habituation": -9.55}
{"smiles": "CC[C@H]1OC(=O)[C@H](C)[C@@H](O[C@H]2C[C@@](C)(OC)[C@@H](O)[C@H](C)O2)[C@H](C)[C@@H](O[C@@H]2O[C@H](C)C[C@H](N(C)C)[C@H]2O)[C@](C)(O)C[C@@H](C)CN(C)[C@H](C)[C@@H](O)[C@]1(C)O", "note": "[Azithromycin]", "habituation": 3.26}
{"smiles": "O=C(O)C[C@H](O)C[C@H](O)/C=C/c1c(C2CC2)nc2ccccc2c1-c1ccc(F)cc1", "note": "[Pitavastatin calcium]", "habituation": -5.34}
{"smiles": "CN(C)C(=N)NC(=N)N", "note": "[Metformin hydrochloride]", "habituation": 2.17}
{"smiles": "C#CCN[C@@H]1CCc2ccccc21", "note": "[Rasagiline mesylate]", "habituation": 3.64}
{"smiles": "O=C1CCc2ccc(OCCCCN3CCN(c4cccc(Cl)c4Cl)CC3)cc2N1", "note": "[Aripiprazole]", "habituation": -7.85}
{"smiles": "COc1cc2nccc(Oc3ccc(NC(=O)C4(C(=O)Nc5ccc(F)cc5)CC4)cc3)c2cc1OC", "habituation": -4.58}
{"smiles": "CC(C)COCC(CN(Cc1ccccc1)c1ccccc1)N1CCCC1", "note": "(configuration not stated) [Bepridil hydrochloride]", "habituation": -5.91}
{"smiles": "CN[C@H]1CC[C@@H](c2ccc(Cl)c(Cl)c2)c2ccccc21", "note": "[Sertraline hydrochloride]", "habituation": -8.76}
{"smiles": "OCCN1C[C@H](O)[C@@H](O)[C@H](O)[C@H]1CO", "note": "[Miglitol]", "habituation": -1.71}
{"smiles": "CNCc1ccc(-c2[nH]c3cc(F)cc4c3c2CCNC4=O)cc1", "note": "[Rucaparib camsylate]", "habituation": 5.03}
{"smiles": "CNS(=O)(=O)Cc1ccc2[nH]cc(CCN(C)C)c2c1", "note": "[Sumatriptan succinate]", "habituation": 2.06}
{"smiles": "CCCCCCCN(CC)CCCC(O)c1ccc(NS(C)(=O)=O)cc1", "note": "(configuration not stated) [Ibutilide hemifumarate]", "habituation": -0.126}
{"smiles": "C[C@H]1O[C@H](O[C@H]2[C@H](O)[C@@H](O)[C@@H](O[C@H]3[C@H](O)[C@@H](O)C(O)O[C@@H]3CO)O[C@@H]2CO)[C@H](O)[C@@H](O)[C@@H]1N[C@H]1C=C(CO)[C@@H](O)[C@H](O)[C@H]1O", "note": "(some centres not stated) [Acarbose]", "habituation": 1.19}
{"smiles": "CC(C)(C(=O)O)c1ccc(C(O)CCCN2CCC(C(O)(c3ccccc3)c3ccccc3)CC2)cc1", "note": "(configuration not stated) [Fexofenadine hydrochloride]", "habituation": 3.94}
{"smiles": "OC(c1cc(C(F)(F)F)nc2c(C(F)(F)F)cccc12)C1CCCCN1", "note": "(configuration not stated) [Mefloquine hydrochloride]", "habituation": 3.04}
{"smiles": "C[C@@H]1C[C@H]2[C@@H]3CCC4=CC(=O)C=C[C@]4(C)[C@@]3(F)[C@@H](O)C[C@]2(C)[C@@]1(O)C(=O)CO", "note": "[Dexamethasone]", "habituation": 2.24}
{"smiles": "CCCc1nn(C)c2c(=O)[nH]c(-c3cc(S(=O)(=O)N4CCN(C)CC4)ccc3OCC)nc12", "note": "[Sildenafil citrate]", "habituation": -2.72}
{"smiles": "O=c1n(CCCN2CCN(c3cccc(Cl)c3)CC2)nc2ccccn12", "note": "[Trazodone hydrochloride]", "habituation": -12.5}
{"smiles": "N#Cc1ccc2[nH]cc(CCCCN3CCN(c4ccc5oc(C(N)=O)cc5c4)CC3)c2c1", "note": "[Vilazodone hydrochloride]", "habituation": -2.05}
{"smiles": "CCc1nc(N)nc(N)c1-c1ccc(Cl)cc1", "note": "[Pyrimethamine]", "habituation": 3.38}
